Test [1] is described as follows: compound effects on lung adenocarcinoma cell viability – A549, calcein-AM fluorescence, 48 h, basal, profiling panel (AID 1162). Particulars: higher = more signal.
A short description of test [2]: compound effects on differentiated 3T3-L1 adipocyte viability – cell-based, 3T3-L1 adipocytes, calcein-AM fluorescence, 48 h, basal, profiling panel (AID 1163). The conditions noted are these: 3T3-L1 adipocytes viability, higher = more signal.
Test [3] can be described thus: compound effects on hepatocellular carcinoma cell viability – HepG2, calcein-AM fluorescence, 48 h, basal, profiling panel (AID 1164). The conditions noted are these: higher = more signal.
Test [4] can be described thus: compound effects on multiple myeloma cell viability – MM1S, calcein-AM fluorescence, 48 h, basal, profiling panel (AID 1165).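 Further: viability of MM1S multiple myeloma cells under basal unstimulated conditions.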 Particulars: higher = more signal.
Test [5] is described as follows: calcein-AM signal in unstimulated myeloma cells – cell-based, calcein-AM fluorescence, 48 h, PK04 Diversity Set, profiling panel (AID 1166).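 Further: cells grown under basal conditions without added stimulus.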 The conditions noted are these: RPMI8226 myeloma viability, higher = more signal.
A short description of test [6]: JC-1 mitochondrial signal, unstimulated HepG2 cells – cell-based, JC-1 fluorescence, 24 h, 100 nL compound, profiling panel (AID 1167). Particulars: HepG2 mitochondrial potential, higher = more signal.
Test [7] is described as follows: JC-1 mitochondrial signal, unstimulated adipocytes – cell-based, JC-1 fluorescence, 3T3-L1 adipocytes, 24 h, 100 nL compound, profiling panel (AID 1168). Particulars: JC-1 mitochondrial fluorescence, higher = more signal, called active from +8 up or from −8 down.
The nature of test [8]: JC-1 mitochondrial signal, unstimulated myeloma cells – cell-based, JC-1 fluorescence, RPMI8226, 24 h, 100 nL compound, profiling panel (AID 1169). The conditions noted are these: JC-1 mitochondrial potential fluorescence, higher = more signal.
The nature of test [9]: JC-1 mitochondrial signal, unstimulated MM1S myeloma – cell-based, JC-1 fluorescence, 24 h, 100 nL compound, profiling panel (AID 1170). The conditions noted are these: MM1S mitochondrial potential, higher = more signal.
Test [10] in a line: resazurin metabolic signal in A549 cells – cell-based, resazurin fluorescence, 24 h, PK04 Diversity Set, profiling panel (AID 1171). Particulars: A549 viability, higher = more signal, called active from +8 up or from −8 down. In general terms: The colour change of resazurin is a common sign of viable cells or microbes.

Activity calls are given as the source filed them.
Further: test concentration not given here.

As for `O=C(NCC(O)CO)[C@@]1(Cc2ccccc2)N=C(c2ccc(OCCCO)cc2)O[C@H]1c1ccccc1` (stereo not given in full), the z-score in test [1] was -0.125; in [2], 1.2; in test [3] it was -0.266; in [4] it was -1.93; in test [5] it was -0.0748; in test [6] it was 0.4. In addition, the z-score in test [7] was 0.366 (inactive); in [8], -0.392; in test [9] it was -0.223; in [10], 0.564 (inactive).
For the compound `CCN(CC)c1ccc(N2CC=CC34O[C@@H]5C=CCCOC(=O)C5[C@H]3C(=O)N(CCCO)[C@@H]4C2=O)cc1` (stereo not given in full), the z-score in test [1] was -0.0905; in test [2], 0.848; in [3] it was 0.0124; in [4] it was -0.0503; in [5], -0.402; in test [6], 0.723. In addition, the z-score in [7] was 0.673 (inactive); in test [8], 0.0131; in [9] it was 0.744; in test [10], -0.209 (inactive).
On to `Cc1ccc(F)cc1S(=O)(=O)N[C@@H]1CCN(Cc2ccc(C(F)(F)F)cc2)C1`, for which the z-score in test [1] is -0.455; in test [2], -1.68; in test [3] it was -1.82; in [4], -2.4; in test [5], -2.09; in test [6] it was -3.18. For the same compound, the z-score is -0.332 (inactive) in test [7], -0.615 in [8], -1.75 in [9] and -0.196 (inactive) in test [10].
As for `O[C@@H](Cc1ccccc1)[C@@H](/C=C/c1ccccc1)NCc1ccccc1Br`, the z-score in test [1] was 0.0965; in [2], -0.766; in test [3] it was -0.0276; in [4], -1.3; in test [5] it was -0.771; in test [6] it was 0.313. For the same compound, the z-score was 0.19 (inactive) in test [7], -0.228 in [8], -1.8 in test [9] and -0.396 (inactive) in test [10].
Regarding `O=C1OCC=C[C@H]2OC34C=CCN(CCN5CCOCC5)C(=O)[C@H]3N(CCCCCCO)C(=O)[C@@H]4[C@@H]12` (stereo not given in full), the z-score in test [1] is -0.213; in [2], -0.0626; in test [3] it was 0.775; in test [4], 1.56; in test [5] it was 0.802; in [6], -0.00733. Besides, the z-score in test [7] was -0.199 (inactive); in test [8], 1.11; in test [9] it was 0.858; in test [10] it was -0.352 (inactive).
As to `COc1ccc([Si](C)(C)[C@@H]2[C@@H](CCO)O[C@]3(C(=O)N(Cc4ccccc4)c4ccc(N(C=O)c5ccccc5)cc43)[C@H]2C)cc1`, the z-score in [1] is -0.77; in [2] it was -0.895; in test [3], -1.13; in [4], -1.54; in test [5] it was -3.38; in test [6], 0.00444. The z-score in [7] is -0.435 (inactive); in test [8] it was -0.858; in [9], -1.56; in test [10], -2.31 (inactive).
`[N-]=[N+]=Nc1ccccc1[C@@H]1OC(c2ccc(OCCCO)cc2)=N[C@]1(CCS(=O)(=O)c1ccccc1)C(=O)O`: the z-score in test [1] is 0.926; in test [2] it was -0.149; in [3] it was 0.846; in test [4] it was -0.57; in test [5], -1.47; in test [6] it was -3.18. The z-score is -1.07 (inactive) in test [7], -0.373 in test [8], -1.17 in [9] and 0.343 (inactive) in test [10].
As to `COc1cc2c(cc1O)C(c1ccc(CN3CCCC3)cc1)N(Cc1sc3ccccc3c1Cl)CC2` (stereo not given), the z-score in [1] is -0.42; in test [2] it was -0.0706; in [3], -1.5; in test [4], -1.89; in test [5], -1.24; in [6], -0.535. The z-score in test [7] is -0.506 (inactive); in test [8], -0.105; in test [9] it was -0.774; in [10], 0.835 (inactive).
Regarding `COC(=O)[C@@]1(Cc2ccc(OC)cc2)[C@H]2c3cc(C(=O)N(C)C)n(CCSCCO)c3C[C@H]2CN1C(=O)c1ccccc1`, the z-score in [1] is -0.46; in [2], -0.774; in [3] it was 0.595; in test [4] it was -2.12; in [5], -0.254; in [6], 1.47. Also, the z-score in [7] was -0.358 (inactive); in test [8] it was 0.179; in test [9], -1.07; in test [10], -0.494 (inactive).
With `COc1ccc([Si](C)(C)[C@H]2[C@H](CC(=O)N3CCC[C@H]3CO)O[C@@]3(C(=O)N(Cc4cccc(N5CCC5=O)c4)c4ccccc43)[C@@H]2C)cc1`, the z-score in [1] is -0.246; in test [2], 1.57; in [3], -0.108; in test [4], -2.2; in [5], -4.11; in test [6], 3.25. Further, the z-score was -0.457 (inactive) in test [7], -1.14 in test [8], 0.619 in [9] and -1.2 (inactive) in test [10].
On to `Cc1ccc(N2C(=O)c3ccccc3[C@](C)(C(=O)NCCN3CCOCC3)[C@@H]2c2ccc(CO)cc2)nc1`, for which the z-score in test [1] is -0.68; in test [2], 0.994; in test [3] it was -0.808; in test [4], 0.839; in test [5] it was -1.49; in [6] it was 0.144. Besides, the z-score was -0.674 (inactive) in test [7], -0.628 in [8], 0.0375 in [9] and 0.667 (inactive) in test [10].
Regarding `CC(=O)N1Cc2ccccc2C[C@@]2(N=C(c3ccc(OCCCO)cc3)O[C@H]2c2ccccc2)C1=O`, the z-score in [1] was -1.09; in test [2] it was 0.609; in test [3], -1.31; in test [4], -2.19; in test [5], -3.36; in [6], 1.8. Besides, the z-score in test [7] is 0.234 (inactive); in test [8] it was -1.15; in test [9], -0.438; in test [10], -2.8 (inactive).
With `COC(=O)[C@@]1(Cc2ccc(OC)cc2)[C@H]2c3cc(C(=O)N4CCCC4)n(CCc4ccccn4)c3C[C@H]2CN1C(=O)c1ccccc1`, the z-score was -0.991 in test [1]; 1.13 in test [2]; -0.946 in [3]; 0.0275 in test [4]; -1.7 in test [5]; 1.1 in [6]. The z-score was -1.59 (inactive) in test [7], -0.161 in [8], 0.00382 in test [9] and -0.201 (inactive) in [10].
For the compound `[N-]=[N+]=NCc1ccccc1C[C@]1(C(=O)NCc2ccccc2)COC(c2ccc(OCCCO)cc2)=N1`, the z-score is -2.45 in test [1]; -0.679 in test [2]; -3.8 in test [3]; -3.38 in test [4]; -4.32 in test [5]; 0.762 in test [6]. Further, the z-score in [7] was 0.768 (inactive); in test [8], -0.891; in test [9] it was -2.3; in test [10] it was -1.42 (inactive).
In the case of `COCC1C2CC[C@H]3C(OCc4ccc(F)cc4C(F)(F)F)OC[C@]4(C)[C@H]3C2=C(CN4C(=O)OC(C)(C)C)[C@H](C)C1COC` (stereo not given in full), the z-score in test [1] was -0.201; in test [2] it was -0.511; in [3], 0.922; in test [4], -2.86; in [5], -3.14; in test [6], 1.53. In addition, the z-score in [7] is -0.453 (inactive); in [8], -0.507; in [9] it was -1.42; in test [10], -0.546 (inactive).
Consider `COc1ccc([Si](C)(C)[C@H]2[C@H](CC(=O)N(CCO)Cc3ccccc3)O[C@@]3(C(=O)N(Cc4cccc(N5C(=O)c6cccc7cccc5c67)c4)c4ccccc43)[C@@H]2C)cc1`, for which the z-score in test [1] was -0.191; in [2], 0.996; in [3], -1.5; in test [4] it was -0.883; in test [5] it was -4.29; in test [6] it was 0.0381. Further, the z-score in [7] is 2.83 (inactive); in [8], -1.06; in test [9], -1.08; in test [10], -2.32 (inactive).
`Cc1ccc(S[C@]2(C(=O)NCCCN(C)C)CC(=O)N(Cc3ccccc3)[C@@H]2c2ccc(CO)cc2)cc1`: the z-score in [1] is 0.931; in test [2], -0.084; in test [3] it was -0.569; in [4], -0.569; in test [5] it was -1.12; in test [6], 0.816. Also, the z-score in [7] was -0.946 (inactive); in [8], -0.718; in test [9] it was 0.706; in test [10], 0.516 (inactive).
`COCCOC(=O)N1C(=O)[C@@]2(c3cc(C#CC4=CCCCC4)ccc31)[C@H](C(=O)N1CCN(c3ncccn3)CC1)[C@H]1C(=O)O[C@H](c3ccccc3)[C@H](c3ccccc3)N1[C@@H]2c1ccc(OCCO)cc1`: the z-score was -0.167 in [1]; 0.937 in [2]; -0.247 in test [3]; -1.05 in test [4]; -0.812 in test [5]; -0.203 in test [6]. Besides, the z-score in test [7] is 1.59 (inactive); in test [8], -0.606; in test [9], -0.822; in [10], 0.532 (inactive).
As for `COc1ccc(CCNC(=O)[C@@]2(C)c3ccccc3C(=O)N(Cc3ccccc3)[C@H]2c2ccc(CO)cc2)cc1`, the z-score in test [1] was -0.973; in test [2] it was 0.456; in test [3], -0.833; in test [4], -0.886; in [5], -2.55; in test [6], 1.05. For the same compound, the z-score in test [7] was -0.965 (inactive); in [8] it was -0.0556; in [9], -0.986; in test [10], 2.17 (inactive).
Take `CCCCC(=C=CC[C@H](O)c1ccccc1OCCO)C[C@H](O)c1cc(Cl)cc(Cl)c1O`: the z-score in [1] was 0.441; in [2], -0.0739; in test [3], 0.105; in [4], -3.29; in [5], -2.59; in test [6], -0.605. For the same compound, the z-score in test [7] was 0.201 (inactive); in test [8] it was -0.655; in [9] it was -1.13; in [10], 0.135 (inactive).
Take `COC(=O)[C@@]1(Cc2ccc(F)cc2)[C@H]2c3cc(C(=O)N(C)C)n(CCc4c[nH]c5ccc(OC)cc45)c3C[C@H]2CN1C(=O)c1ccccc1`: the z-score in test [1] is -0.906; in [2], 0.813; in [3], -0.885; in [4], -0.64; in test [5] it was -1.79; in [6], 0.922. In addition, the z-score in test [7] was -0.939 (inactive); in test [8], -0.262; in test [9], -1.82; in test [10] it was -0.752 (inactive).

The values are drawn from PubChem BioAssay.
